# Measurements taken from PubChem BioAssay (NCATS).
# “And” between values parts separate entries of the source, which are not always exact repeats. Equal entries are not always repeated. Records with an inconclusive call do not appear. The source made the active and inactive calls. The call rests on the fitted dose curve; in most records, active means well fitted curve in the direction sought with a large enough effect; inconclusive means small, poorly fitted or top-dose-only effect, or another doubt; inactive means no such curve, though single readings can be large; an effect the other way counts as inactive or inconclusive.
# Tests used:
# [1] = target: Cellular tumor antigen p53 (Homo sapiens) (UniProt P04637); assay: Primary qHTS for small molecule compounds that upregulate eGFP-tagged delta133p53alpha (in N-terminal) cells. (AID 2060322); details: NCI-H358 eGFP-delta133p53alpha fluorescence, 24 h; activation: hits give high values; further: nearly all actives have a fitted effect of over 75% in size; further: potency means the concentration at half of the fitted maximal effect;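 on activation: cells pre-induced with doxycycline then dosed without doxycycline; series mostly up to about 56 µM; 0% = DMSO vehicle and 100% = reference activator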
# Outline: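 NCI-H358 cells pre-induced 24 h with 10 ng/ml doxycycline for eGFP-delta133p53alpha, plated dox-free and exposed 24 h at 37C to titrated compounds. Fixed, Hoechst-stained; gated GFP peak intensity by laser scanning cytometry, normalized to DMSO (0%) and 57.5 uM 5-azacytidine (100%).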
# [2] = target: Aldehyde dehydrogenase, mitochondrial (Homo sapiens) (UniProt P05091); assay: qHTS for Inhibitors of the Aldehyde Dehydrogenase Family (ALDH2) Primary screen (AID 2061308);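 further: plate controls were vehicle for no effect and reference inhibitor for full effect; nearly all actives have a fitted effect of over 55% in size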
# [3] = target: Retinaldehyde dehydrogenase 3 (Homo sapiens) (UniProt P47895); assay: qHTS for Inhibitors of the Aldehyde Dehydrogenase Family (ALDH1A3) Primary screen (AID 2061315);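 further: plate controls were DMSO vehicle for no effect and reference inhibitor for full effect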
# [4] = BET inhibitor-based combinations targeting novel dependencies in MECOM-rearranged (r) AML: MV-4-11 cell line (AID 2202233); further: nearly all actives have a fitted effect of over 45% in size; further: potency means the concentration at half of the fitted maximal effect
# Outline: (§1)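 Seeding density was 500 cells/well, and drug exposure lasted 48 hr under standard culture conditions. Read-out used CellTiter-Glo reagent with a 15 min room-temperature incubation before luminescence measurement; AUC and Z-AUC summarize the normalized responses.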
# [5] = BET inhibitor-based combinations targeting novel dependencies in MECOM-rearranged (r) AML: HNT-34 cell line (AID 2202234); further: nearly all actives have a fitted effect of over 35% in size; further: potency means the concentration at half of the fitted maximal effect
# Outline: as §1
# [6] = BET inhibitor-based combinations targeting novel dependencies in MECOM-rearranged (r) AML: UCSD-AML1 cell line (AID 2202235); further: nearly all actives have a fitted effect of over 40% in size; further: potency means the concentration at half of the fitted maximal effect
# Outline: as §1
# [7] = BET inhibitor-based combinations targeting novel dependencies in MECOM-rearranged (r) AML: AML-194 cell line (AID 2202237; further: nearly all actives have a fitted effect of over 40% in size; further: potency means the concentration at half of the fitted maximal effect)
# Outline: (§2)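 Readout: CellTiter-Glo luminescence. Exposure: 48 h, 11 concentrations, 500 cells/well. Metric: AUC and within-line Z-AUC after DMSO/empty-well normalization.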
# [8] = BET inhibitor-based combinations targeting novel dependencies in MECOM-rearranged (r) AML: AML-191 cell line (AID 2202236; further: nearly all actives have a fitted effect of over 35% in size; further: potency means the concentration at half of the fitted maximal effect)
# Outline: as §2
# [9] = target: Retinaldehyde dehydrogenase 3 (Homo sapiens) (UniProt P47895); assay: qHTS for Inhibitors of the Aldehyde Dehydrogenase Family (ALDH1A3) Validation screen (AID 2061312); further: on the % scale 0 is the no-effect control and ±100 the full control effect; nearly all actives have a fitted effect of over 45% in size
# [10] = BET inhibitor-based combinations targeting novel dependencies in MECOM-rearranged (r) AML: SET-2 cell line (AID 2202231); details: SET-2 AML cells viability, CellTiter-Glo luminescence, 48 h; viability: hits give low values, concentration not given here; further: potency means the concentration at half of the fitted maximal effect; nearly all actives have a fitted effect of over 35% in size
# Outline: as §2
# [11] = BET inhibitor-based combinations targeting novel dependencies in MECOM-rearranged (r) AML: OCI-AML3 cell line (AID 2202232); details: Potency: OCI-AML3 viability; further: potency means the concentration at half of the fitted maximal effect; nearly all actives have a fitted effect of over 35% in size
# Outline: as §2
# [12] = target: Retinaldehyde dehydrogenase 3 (Homo sapiens) (UniProt P47895); assay: qHTS for Inhibitors of the Aldehyde Dehydrogenase Family (ALDH1A3) Confirmatory screens (AID 2061311); further: potency means the concentration at half of the fitted maximal effect; nearly all actives have a fitted effect of over 60% in size
# [13] = target: Aldehyde dehydrogenase 1A1 (Homo sapiens) (UniProt P00352); assay: qHTS for Inhibitors of the Aldehyde Dehydrogenase Family (ALDH1A1) Confirmatory screens (AID 2061316); further: potency means the concentration at half of the fitted maximal effect; nearly all actives have a fitted effect of over 65% in size
# Sequence of Cellular tumor antigen p53 (Homo sapiens) (P04637 whole entry, looked up): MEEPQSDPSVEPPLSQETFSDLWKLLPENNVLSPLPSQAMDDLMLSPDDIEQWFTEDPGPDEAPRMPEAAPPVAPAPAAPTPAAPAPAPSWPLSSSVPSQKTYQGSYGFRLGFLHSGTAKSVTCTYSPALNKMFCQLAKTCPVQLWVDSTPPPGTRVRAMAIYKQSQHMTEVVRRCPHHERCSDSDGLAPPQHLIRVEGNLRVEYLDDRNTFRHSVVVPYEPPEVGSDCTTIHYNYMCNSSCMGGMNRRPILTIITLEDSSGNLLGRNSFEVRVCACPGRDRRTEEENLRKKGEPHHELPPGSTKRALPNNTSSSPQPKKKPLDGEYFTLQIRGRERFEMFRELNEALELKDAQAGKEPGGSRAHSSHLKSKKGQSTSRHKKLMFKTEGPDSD
compound,measurement,setting,value
Cc1ccccc1C(=O)c1ccc(Nc2ccc(Br)cc2N)cc1Cl,activation,[1],19.2% (inactive) and -0.893% (inactive)
same,Potency,[2],inactive
same,Potency,[3],inactive
same,Potency,[4],18.6 µM (active)
same,Potency,[5],23.5 µM (active)
same,Potency,[6],inactive
same,Potency,[7],inactive
CN(C)CCCNC(=O)c1ccc(-c2cc(O)c3ncccc3c2)cc1,activation,[1],-8.46% (inactive) and -17.9% (inactive)
same,Potency,[2],inactive
same,Potency,[3],inactive
same,Potency,[6],18.6 µM (active)
c1ccc(-c2oc3ncnc(NC[C@@H]4CCCO4)c3c2-c2ccccc2)cc1,activation,[1],5.12% (inactive) and -14.3% (inactive)
same,Potency,[2],inactive
same,Potency,[3],inactive
same,Potency,[4],inactive
same,Potency,[5],inactive
same,Potency,[8],inactive
same,Potency,[7],inactive
CC(Nc1ncnc2nc[nH]c12)c1cc2cccc(Cl)c2c(=O)n1-c1ccccc1 (centres undefined),activation,[1],27.7% (inactive)
same,Potency,[2],inactive
same,Potency,[3],inactive
same,Potency,[4],5.9 µM (active)
same,Potency,[6],3.72 µM (active)
NC(=O)c1ccc2nc(-c3ccc(Oc4ccc(Cl)cc4)cc3)[nH]c2c1,activation,[1],-21.2% (inactive) and -4.33% (inactive)
same,Potency,[2],inactive
same,Potency,[3],inactive
same,Potency,[6],inactive
same,Potency,[8],inactive
same,Potency,[7],inactive
CC(C)[C@](O)(c1ccc2cc(OC(F)F)c(OC(F)F)cc2c1)c1cn[nH]n1,activation,[1],12.3% (inactive)
same,Potency,[2],inactive
same,Potency,[3],inactive
same,Potency,[6],inactive
CC1CCC(C(=O)N(c2cc(C#CC(C)(C)C)sc2C(=O)O)C2CCC(O)CC2)CC1 (centres undefined),activation,[1],-32.4% (inactive) and -8.93% (inactive)
same,Potency,[2],inactive
same,Potency,[3],inactive
same,Potency,[4],20.9 µM (active)
same,Potency,[8],18.6 µM (active)
same,Potency,[7],inactive
Cn1cc(-c2c[nH]c3ncnc(N4CCOCC4)c23)cn1,activation,[1],-7.14% (inactive)
same,Potency,[2],inactive
same,Potency,[3],inactive
same,Potency,[4],11.8 µM (active)
same,Potency,[6],inactive
same,Potency,[8],20.9 µM (active)
same,Potency,[7],inactive
CNc1nccc(-c2cccnc2Oc2cc(C(=O)Nc3cccc(C(F)(F)F)c3)ccc2C)n1,activation,[1],-0.576% (inactive)
same,Potency,[2],inactive
same,Potency,[3],inactive
same,Potency,[4],2.95 µM (active)
same,Potency,[6],6.61 µM (active)
same,Potency,[8],6.61 µM (active)
same,Potency,[7],6.61 µM (active)
Nc1ncnc2c1c(-c1cccc(OCc3ccccc3)c1)cn2C1CC(CN2CCCC2)C1 (centres undefined),activation,[1],31.8% (inactive)
same,Potency,[2],inactive
same,Potency,[3],inactive
same,Potency,[4],2.63 µM (active)
same,Potency,[5],18.6 µM (active)
same,Potency,[8],20.9 µM (active)
CCN1CCN(c2ccc(Nc3cc(N(C)C(=O)Nc4c(Cl)c(OC)cc(OC)c4Cl)ncn3)cc2)CC1,activation,[1],34.2% (inactive) and 7.14% (inactive)
same,Potency,[2],inactive
same,Potency,[3],inactive
same,Potency,[5],13.2 µM (active)
COc1cc2nccc(Oc3ccc(NC(=O)Nc4cc(C)on4)c(Cl)c3)c2cc1OC,Potency,[1],30.6 µM (active) and 21.3 µM (active)
same,Potency,[2],inactive
same,Potency,[3],inactive
same,Potency,[4],1.05 µM (active)
same,Potency,[5],0.209 µM (active)
same,Potency,[8],7.42 µM (active)
same,Potency,[7],6.61 µM (active)
CCn1c(=O)c(-c2ccn[nH]2)cc2c(C)nc(N)nc21,activation,[1],4.46% (inactive)
same,Potency,[2],inactive
same,Potency,[3],inactive
same,Potency,[4],5.25 µM (active)
same,Potency,[6],0.59 µM (active)
CN(C)CCOc1cc(-c2cn[nH]c2)ccc1NC(=O)C1COc2ccccc2O1 (centres undefined),activation,[1],-38.5% (inactive) and -11.6% (inactive)
same,Potency,[2],inactive
same,Potency,[3],inactive
same,Potency,[5],inactive
same,Potency,[8],5.9 µM (active)
N#CC[C@H](C1CCCC1)n1cc(-c2ncnc3[nH]ccc23)cn1,activation,[1],7.18% (inactive) and -12.3% (inactive)
same,Potency,[2],inactive
same,Potency,[3],inactive
same,Potency,[8],5.9 µM (active)
N#Cc1c(C2CCNCC2)cc(-c2c(O)cccc2OCC2CC2)nc1N,activation,[1],-1.56% (inactive)
same,Potency,[2],inactive
same,Potency,[3],inactive
same,Potency,[5],23.5 µM (active)
same,Potency,[6],16.6 µM (active)
same,Potency,[8],26.3 µM (active)
same,Potency,[7],16.6 µM (active)
N#Cc1cccc(-c2c[nH]c3ncnc(N4CCOCC4)c23)c1,activation,[1],-5.36% (inactive)
same,Potency,[2],inactive
same,Potency,[3],inactive
same,Potency,[8],18.6 µM (active)
same,Potency,[7],inactive
CC(C)c1cc(CNc2nc(Nc3cc(C4CC4)[nH]n3)cc(N3CCN(C)CC3)n2)on1,Potency,[1],4.26 µM (active)
same,Potency,[2],inactive
same,Potency,[3],inactive
same,Potency,[4],0.0742 µM (active)
same,Potency,[6],0.742 µM (active)
same,Potency,[8],0.0833 µM (active)
same,Potency,[7],0.0934 µM (active)
COc1c(Cl)cc2c([nH]c3cnccc32)c1NC(=O)c1cccnc1C,activation,[1],16.3% (inactive)
same,Potency,[2],inactive
same,Potency,[3],inactive
same,Potency,[8],20.9 µM (active)
same,Potency,[7],23.5 µM (active)
O=c1[nH]nc(OCCCc2ccc(Cl)cc2)c(NCc2cccnc2)c1Br,activation,[1],-4.06% (inactive) and -19.1% (inactive)
same,Potency,[2],inactive
same,Potency,[3],inactive
same,Potency,[7],20.9 µM (active)
O=C(O)C1=CCCN(CCON=C(c2ccccc2)c2ccccc2)C1,activation,[1],20.9% (inactive)
same,Potency,[9],inactive
C=CC(=O)Nc1cccc(Oc2nc(Nc3ccc(N4CCN(C)CC4)cc3OC)ncc2Cl)c1,Potency,[1],19.3 µM (active) and 30.1 µM (active)
same,Potency,[2],inactive
same,Potency,[10],20.9 µM (active)
same,Potency,[11],10.5 µM (active)
same,Potency,[4],4.68 µM (active)
same,Potency,[5],9.34 µM (active)
same,Potency,[8],14.8 µM (active)
same,Potency,[7],16.6 µM (active)
Cc1cc(O)cc(Oc2cc(C)c(C(=O)O)c(O)c2)c1,activation,[1],-7.63% (inactive)
same,Potency,[12],22.5 µM (active)
same,Potency,[13],17.9 µM (active)
O=C(/C=C/c1cccc(S(=O)(=O)Nc2ccccc2)c1)NO,Potency,[1],5.44 µM (active)
same,Potency,[2],inactive
same,Potency,[10],0.263 µM (active)
same,Potency,[11],0.742 µM (active)
same,Potency,[4],0.296 µM (active)
same,Potency,[5],0.934 µM (active)
same,Potency,[6],0.742 µM (active)
same,Potency,[8],0.934 µM (active)
same,Potency,[7],1.05 µM (active)
